# Laboratory results from PubChem BioAssay (EPA / NIEHS).
# Activity calls are given as the source filed them. The calls were made as follows: active = hit-call score of the fitted dose curve at least 0.9, where 1 is the maximum; inactive = score below 0.9.
# Key:
# Settings in all cases: mRNA level, 48 h; actives raise or lower the signal
# [1] = read-out: growth arrest and DNA damage 45 (GADD45G), GADD45G (gene 10912); assay: LTEA_HepaRG_GADD45G: Life Technologies and Expression Analysis (LTEA) Assay for growth arrest and DNA damage 45 (GADD45G) using HepaRG (AID 2283499)
# Procedure, shortened: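 Human hepatic HepaRG line treated 48 h with chemicals (eight concentrations, half-log steps from 100 uM); transcript induction or repression of GADD45G scored by qRT-PCR versus DMSO vehicle.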
# [2] = read-out: Glutamate-cysteine ligase regulatory (GCLM), GCLM (gene 2730); assay: LTEA_HepaRG_GCLM: Life Technologies and Expression Analysis (LTEA) Assay for Glutamate-cysteine ligase regulatory (GCLM) using HepaRG (AID 2283500)
# Procedure, shortened: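 Differentiated human HepaRG cells exposed 48 h in serum-free induction medium to 8-point half-log concentrations (top 100 uM, 0.5% DMSO), in duplicate. GCLM mRNA quantified by qRT-PCR, normalized to ACTB, GAPDH, POLR2A; bidirectional fitting versus DMSO.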
# [3] = read-out: Glutathione S-transferase M3 (GSTM3), GSTM3 (gene 2947); assay: LTEA_HepaRG_GSTM3: Life Technologies and Expression Analysis (LTEA) Assay for Glutathione S-transferase M3 (GSTM3) using HepaRG (AID 2283501)
# Procedure, shortened: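 Changes in GSTM3 expression, an oxidative-stress marker, were scored by bidirectional curve fitting against 0.5% DMSO vehicle. Human HepaRG cultures received chemicals for 48 h in duplicate, highest concentration 100 uM with half-log dilutions.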
# [4] = read-out: Heat shock 70 kDa protein 1 (HSPA1A), gene 3303; assay: LTEA_HepaRG_HSPA1A: Life Technologies and Expression Analysis (LTEA) Assay for Heat shock 70 kDa protein 1 (HSPA1A) using HepaRG (AID 2283502)
# Procedure, shortened: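 Differentiated human HepaRG cells in serum-free induction medium were exposed in duplicate for 48 h to eight concentrations (top 100 uM, half-log steps, 0.5% DMSO). HSPA1A mRNA was quantified by qRT-PCR, normalized to ACTB, GAPDH and POLR2A, and fitted bidirectionally against DMSO.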
# [5] = read-out: Hypoxia-inducible factor 1-alpha (Homo sapiens) (UniProt Q16665); assay: LTEA_HepaRG_HIF1A: Life Technologies and Expression Analysis (LTEA) Assay for Hypoxia-inducible factor 1 (HIF1A) Trancription factor using HepaRG (AID 2283503)
# Procedure, shortened: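 HepaRG, 48 h exposure, 8-pt half-log series from 100 uM, 0.5% DMSO vehicle, duplicates. Readout: HIF1A transcript by qRT-PCR (Fluidigm array), housekeeping-normalised. Bidirectional curve fit vs DMSO baseline.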
# [6] = read-out: 3-Hydroxy-3-Methylglutaryl-CoA Synthase 2 (HMGCS2), HMGCS2 (gene 3158); assay: LTEA_HepaRG_HMGCS2: Life Technologies and Expression Analysis (LTEA) Assay for 3-Hydroxy-3-Methylglutaryl-CoA Synthase 2 (HMGCS2) using HepaRG (AID 2283504)
# Procedure, shortened: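 Expression of HMGCS2 in human HepaRG liver cells is measured by qRT-PCR 48 h after dosing (highest 100 uM, half-log series, 0.5% DMSO). Values come from bidirectional concentration-response fitting with DMSO as baseline.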
# [7] = read-out: HGF (gene 3082); assay: LTEA_HepaRG_HGF: Life Technologies and Expression Analysis (LTEA) Assay for Hepatocyte Growth Facto (HGF) using HepaRG (AID 2283505)
# Procedure, shortened: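 Gain or loss of HGF mRNA in human HepaRG liver cells after 48 h chemical exposure; eight concentrations up to 100 uM with 0.5% DMSO vehicle, quantified by TaqMan qRT-PCR.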
# [8] = read-out: Insulin Like Growth Factor 1 (IGF1), IGF1 (gene 3479); assay: LTEA_HepaRG_IGF1: Life Technologies and Expression Analysis (LTEA) Assay for Insulin Like Growth Factor 1 (IGF1) using HepaRG (AID 2283506)
# Procedure, shortened: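 Differentiated human HepaRG cells were dosed for 48 h in serum-free induction medium with 0.5% DMSO, eight half-log concentrations up to 100 uM, in duplicate. IGF1 mRNA was quantified by qRT-PCR normalized to ACTB, GAPDH, POLR2A; bidirectional fitting versus DMSO.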
# [9] = read-out: Intercellular Adhesion Molecule 1 (ICAM1), ICAM1 (gene 3383); assay: LTEA_HepaRG_ICAM1: Life Technologies and Expression Analysis (LTEA) Assay for Intercellular Adhesion Molecule 1 (ICAM1) using HepaRG (AID 2283507)
# Procedure, shortened: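 Gain or loss of transcript in HepaRG hepatic cells is quantified by qRT-PCR after 48 h chemical exposure (up to 100 uM, half-log steps), with DMSO as baseline.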
# [10] = read-out: Insulin-like growth factor-binding protein 1 (IGFBP1), IGFBP1 (gene 3484); assay: LTEA_HepaRG_IGFBP1: Life Technologies and Expression Analysis (LTEA) Assay for Insulin-like growth factor-binding protein 1 (IGFBP1) using HepaRG (AID 2283508)
# Procedure, shortened: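 mRNA induction or loss was quantified by qRT-PCR after 48 h chemical exposure of human HepaRG cells, with 0.5% DMSO as vehicle and baseline. Concentration-response over eight points up to 100 uM.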
# [11] = read-out: Interleukin 6 (IL6), IL6 (gene 3569); assay: LTEA_HepaRG_IL6: Life Technologies and Expression Analysis (LTEA) Assay for Interleukin 6 (IL6) using HepaRG (AID 2283509)
# Procedure, shortened: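 Differentiated human HepaRG cells, plated 48 h then switched to serum-free induction medium, were exposed in duplicate for 48 h to eight half-log concentrations up to 100 uM in 0.5% DMSO. IL6 mRNA measured by qRT-PCR, normalized to ACTB/GAPDH/POLR2A.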
# [12] = read-out: Interleukin 6 Receptor (IL6R), IL6R (gene 3570); assay: LTEA_HepaRG_IL6R: Life Technologies and Expression Analysis (LTEA) Assay for Interleukin 6 Receptor (IL6R) using HepaRG (AID 2283510)
# Procedure, shortened: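 Differentiated human HepaRG cells, plated 48 h then switched to serum-free induction medium, were dosed in duplicate for 48 h at eight half-log concentrations up to 100 uM in 0.5% DMSO. IL6R mRNA quantified by qRT-PCR, normalized to ACTB/GAPDH/POLR2A; bidirectional fit versus DMSO.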
# [13] = read-out: Potassium channel subfamily K member 1 (KCNK1), KCNK1 (gene 3775); assay: LTEA_HepaRG_KCNK1: Life Technologies and Expression Analysis (LTEA) Assay for Potassium channel subfamily K member 1 (KCNK1) using HepaRG (AID 2283511)
# Procedure, shortened: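 Differentiated human HepaRG cells in serum-free induction medium were exposed in duplicate for 48 h to 8 half-log concentrations up to 100 uM in 0.5% DMSO. KCNK1 mRNA was measured by TaqMan qRT-PCR, normalized to ACTB, GAPDH and POLR2A, and fitted bidirectionally versus DMSO.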
# [14] = read-out: Keratin 19 (KRT19), KRT19 (gene 3880); assay: LTEA_HepaRG_KRT19: Life Technologies and Expression Analysis (LTEA) Assay for Keratin 19 (KRT19) using HepaRG (AID 2283512)
# Procedure, shortened: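 Gene-expression endpoint in the human liver line HepaRG after 48 h exposure to up to 100 uM test chemical with 0.5% DMSO vehicle; KRT19 mRNA by qRT-PCR, analyzed bidirectionally versus DMSO.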
# [15] = read-out: JUN Transcription Factor, JUN (gene 3725); assay: LTEA_HepaRG_JUN: Life Technologies and Expression Analysis (LTEA) Assay for JUN Transcription Factor using HepaRG (AID 2283513)
# Procedure, shortened: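 Differentiated HepaRG cells were exposed to chemicals for 48 h in serum-free induction medium, 8 concentrations from 100 uM in half-log steps, 0.5% DMSO vehicle, in duplicate. JUN mRNA was quantified by TaqMan qRT-PCR, normalized to ACTB, GAPDH, POLR2A.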
# [16] = read-out: Lipase C (LIPC), LIPC (gene 3990); assay: LTEA_HepaRG_LIPC: Life Technologies and Expression Analysis (LTEA) Assay for Lipase C (LIPC) using HepaRG (AID 2283514)
# Procedure, shortened: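 Differentiated human HepaRG cells in serum-free induction medium were exposed in duplicate for 48 h to eight concentrations (top 100 uM, half-log steps, 0.5% DMSO). LIPC mRNA was quantified by TaqMan qRT-PCR, normalized to ACTB, GAPDH and POLR2A, with bidirectional fitting versus DMSO.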
# [17] = read-out: Lipoprotein lipase (LPL), LPL (gene 4023); assay: LTEA_HepaRG_LPL: Life Technologies and Expression Analysis (LTEA) Assay for Lipoprotein lipase (LPL) using HepaRG (AID 2283515)
# Procedure, shortened: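 Differentiated human HepaRG cells in serum-free induction medium were exposed in duplicate for 48 h to eight half-log concentrations (top 100 uM) in 0.5% DMSO. LPL mRNA was quantified by TaqMan qRT-PCR, normalized to ACTB, GAPDH and POLR2A.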
# [18] = read-out: MicroRNA 122 (MIR122), gene 406906; assay: LTEA_HepaRG_MIR122: Life Technologies and Expression Analysis (LTEA) Assay for MicroRNA 122 (MIR122) using HepaRG (AID 2283516); also: the transcript read is the microRNA miR-122
# Procedure, shortened: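 Differentiated human HepaRG cells were exposed 48 h in serum-free induction medium to eight half-log concentrations (top 100 uM, 0.5% DMSO). Transcript level was measured by TaqMan qRT-PCR, normalized to ACTB, GAPDH and POLR2A, and fitted bidirectionally versus DMSO.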
# [19] = read-out: matrix metalloproteinase-10 (MMP10), MMP10 (gene 4319); assay: LTEA_HepaRG_MMP10: Life Technologies and Expression Analysis (LTEA) Assay for matrix metalloproteinase-10 (MMP10) using HepaRG (AID 2283517)
# Procedure, shortened: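 HepaRG, collagen I, ~100,000 cells/well; serum-free induction medium; 48 h exposure, duplicate, 8-pt half-log to 100 uM, 0.5% DMSO. Readout: TaqMan qRT-PCR, normalized to ACTB/GAPDH/POLR2A; bidirectional fit vs DMSO.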
# [20] = read-out: MYC, MYC (gene 4609); assay: LTEA_HepaRG_MYC: Life Technologies and Expression Analysis (LTEA) Assay for MYC using HepaRG (AID 2283518)
# Procedure, shortened: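 Cells are thawed, plated and cultured 48 h, then treated for 48 h with test chemicals (eight half-log concentrations from 100 uM, 0.5% DMSO vehicle). RNA is isolated and MYC expression quantified by qRT-PCR against three housekeeping genes.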
# Sequence of Hypoxia-inducible factor 1-alpha (Homo sapiens) (Q16665 whole entry, looked up): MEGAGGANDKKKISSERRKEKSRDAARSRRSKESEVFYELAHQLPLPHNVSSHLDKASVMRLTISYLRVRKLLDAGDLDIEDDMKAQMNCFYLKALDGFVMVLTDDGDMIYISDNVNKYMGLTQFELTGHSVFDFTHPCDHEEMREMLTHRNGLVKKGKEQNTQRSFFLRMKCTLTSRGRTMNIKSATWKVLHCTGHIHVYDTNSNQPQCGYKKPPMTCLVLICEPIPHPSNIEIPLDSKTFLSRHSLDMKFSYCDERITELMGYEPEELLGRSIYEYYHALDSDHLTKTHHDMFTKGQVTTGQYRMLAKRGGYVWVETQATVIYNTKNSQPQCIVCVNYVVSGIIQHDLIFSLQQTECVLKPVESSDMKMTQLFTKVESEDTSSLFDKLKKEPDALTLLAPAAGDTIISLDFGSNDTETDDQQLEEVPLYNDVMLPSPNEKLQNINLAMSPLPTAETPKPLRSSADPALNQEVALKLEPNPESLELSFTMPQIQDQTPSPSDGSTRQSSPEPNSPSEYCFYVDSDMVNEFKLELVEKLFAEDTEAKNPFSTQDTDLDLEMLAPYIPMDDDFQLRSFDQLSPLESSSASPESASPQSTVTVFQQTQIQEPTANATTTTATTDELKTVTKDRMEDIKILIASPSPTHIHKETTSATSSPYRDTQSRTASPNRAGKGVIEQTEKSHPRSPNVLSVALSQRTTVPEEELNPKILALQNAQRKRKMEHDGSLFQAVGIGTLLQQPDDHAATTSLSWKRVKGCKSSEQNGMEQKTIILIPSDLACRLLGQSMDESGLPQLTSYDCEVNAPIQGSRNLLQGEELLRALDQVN
structure (smiles),measurement,setting,value
c1cc(-c2ccncc2)ccn1,outcome,[1],inactive
same,outcome,[2],inactive
same,outcome,[3],inactive
same,outcome,[4],inactive
same,outcome,[5],inactive
same,outcome,[6],inactive
same,outcome,[7],inactive
same,outcome,[8],inactive
same,outcome,[9],inactive
same,outcome,[10],inactive
same,outcome,[11],inactive
same,outcome,[12],inactive
same,outcome,[13],inactive
same,outcome,[14],inactive
same,outcome,[15],inactive
same,outcome,[16],inactive
same,outcome,[17],inactive
same,outcome,[18],inactive
same,outcome,[19],inactive
Nc1ccc2c(c1)C(=O)c1ccccc1C2=O,AC50,[1],3.17 µM (active)
same,AC50,[2],10.1 µM (active)
same,outcome,[3],inactive
same,outcome,[4],inactive
same,outcome,[5],inactive
same,AC50,[6],16.5 µM (active)
same,outcome,[7],inactive
same,outcome,[8],inactive
same,outcome,[9],inactive
same,AC50,[10],13.2 µM (active)
same,outcome,[11],inactive
same,outcome,[12],inactive
same,outcome,[13],inactive
same,AC50,[14],9.08 µM (active)
same,outcome,[15],inactive
same,AC50,[16],8.27 µM (active)
same,AC50,[17],2.09 µM (active)
same,AC50,[18],4.24 µM (active)
same,outcome,[19],inactive
same,AC50,[20],12.3 µM (active)
Cc1ccc2ncccc2c1,outcome,[1],inactive
same,outcome,[2],inactive
same,outcome,[3],inactive
same,outcome,[4],inactive
same,outcome,[5],inactive
same,outcome,[6],inactive
same,outcome,[7],inactive
same,outcome,[8],inactive
same,outcome,[9],inactive
same,outcome,[10],inactive
same,outcome,[11],inactive
same,outcome,[12],inactive
same,outcome,[13],inactive
same,outcome,[14],inactive
same,outcome,[15],inactive
same,outcome,[16],inactive
same,outcome,[17],inactive
same,outcome,[18],inactive
same,outcome,[19],inactive
same,outcome,[20],inactive
Cc1ccc(Cl)cc1,outcome,[1],inactive
same,outcome,[2],inactive
same,outcome,[3],inactive
same,outcome,[4],inactive
same,outcome,[5],inactive
same,outcome,[6],inactive
same,outcome,[7],inactive
same,outcome,[8],inactive
same,outcome,[9],inactive
same,outcome,[10],inactive
same,outcome,[11],inactive
same,outcome,[12],inactive
same,outcome,[13],inactive
same,outcome,[14],inactive
same,outcome,[15],inactive
same,outcome,[16],inactive
same,outcome,[17],inactive
same,outcome,[18],inactive
same,outcome,[19],inactive
same,outcome,[20],inactive
Cc1ccc(N(C)C)cc1,outcome,[1],inactive
same,outcome,[2],inactive
same,outcome,[3],inactive
same,outcome,[4],inactive
same,outcome,[5],inactive
same,outcome,[6],inactive
same,outcome,[7],inactive
same,outcome,[8],inactive
same,outcome,[9],inactive
same,outcome,[10],inactive
same,outcome,[11],inactive
same,outcome,[12],inactive
same,outcome,[13],inactive
same,outcome,[14],inactive
same,outcome,[15],inactive
same,outcome,[16],inactive
same,outcome,[17],inactive
same,outcome,[18],inactive
same,outcome,[19],inactive
same,outcome,[20],inactive
CCCCCCOCCO,outcome,[1],inactive
same,outcome,[2],inactive
same,outcome,[3],inactive
same,outcome,[4],inactive
same,outcome,[5],inactive
same,outcome,[6],inactive
same,outcome,[7],inactive
same,outcome,[8],inactive
same,outcome,[9],inactive
same,outcome,[10],inactive
same,outcome,[11],inactive
same,outcome,[12],inactive
same,outcome,[13],inactive
same,outcome,[14],inactive
same,outcome,[15],inactive
same,outcome,[16],inactive
same,outcome,[17],inactive
same,outcome,[18],inactive
same,outcome,[19],inactive
same,outcome,[20],inactive
Cc1cccc(C)c1O,outcome,[1],inactive
same,outcome,[2],inactive
same,outcome,[3],inactive
same,outcome,[4],inactive
same,outcome,[5],inactive
same,outcome,[6],inactive
same,outcome,[7],inactive
same,outcome,[8],inactive
same,outcome,[9],inactive
same,outcome,[10],inactive
same,outcome,[11],inactive
same,outcome,[12],inactive
same,outcome,[13],inactive
same,outcome,[14],inactive
same,outcome,[15],inactive
same,outcome,[16],inactive
same,outcome,[17],inactive
same,outcome,[18],inactive
same,outcome,[19],inactive
same,outcome,[20],inactive
